PubChem BioAssay AID720697 (Broad Institute, 2013)
Results with a measured potency or affinity are listed apart. Results filed as inconclusive are left out. The source made the active and inactive calls.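 Rule for the calls: active = signal loss with fitted half-maximal concentration at or below twice the top valid tested dose in every test run; inconclusive = runs disagree, flat 30 to 70% signal loss, or poor fit; inactive = all runs flat, opposite direction, or potency beyond limit.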

Assay: HEK293T cytotoxicity, dose response, cytotoxicity control for miR-122 modulator project, cell-based, inhibitor set, cherry-pick, set 2 (AID 720697)
Details: HEK293T viability, CellTiter-Glo luminescence, 48 h; series mostly up to 26 µM

| Compound | outcome |
| --- | --- |
| C/C=C/c1ccc([C@@H]2[C@H](CO)N[C@H]2CN(CC)C(=O)CN2CCOCC2)cc1 | inactive |
| CNC(=O)C[C@H]1CC[C@H]2[C@@H](COc3ccc(NC(=O)C(C)C)cc3C(=O)N2C)O1 | inactive |
| CCC(=O)N1[C@H](CO)[C@H](c2ccccc2)[C@@H]1CN(C(C)C)S(C)(=O)=O | inactive |
| N#CCc1c(C#N)c(N)nc(N2CCN(S(=O)(=O)c3ccccc3)CC2)c1C#N | inactive |
| COc1cccc(NC(=O)N2[C@H](CO)[C@@H](c3ccccc3)[C@H]2CNCC(C)C)c1 | inactive |
| COc1cccc(CNC(=O)C[C@@H]2CC[C@H]3[C@H](COc4ccc(NC(C)=O)cc4C(=O)N3C)O2)c1 | inactive |
| CN1C(=O)c2cc(NC(=O)c3cccc(F)c3)ccc2OC[C@@H]2O[C@@H](CC(=O)O)CC[C@H]21 | inactive |
| COC(=O)c1nn(-c2ccccc2)c(Sc2ccc(Cl)cc2)c1/C=N/O | inactive |
| CN1C(=O)c2cc(NC(=O)c3cccc(F)c3)ccc2OC[C@@H]2O[C@H](CC(=O)O)CC[C@H]21 | inactive |
| CN1C(=O)c2cc(NC(=O)c3ccc(C(F)(F)F)cc3)ccc2OC[C@@H]2O[C@H](CC(=O)NC3Cc4ccccc4C3)CC[C@H]21 | inactive |
| CCN(C[C@@H]1[C@@H](c2ccc(C3=CCCCC3)cc2)[C@@H](CO)N1CC1CC1)C(C)=O | inactive |
| O=C(C1CCCCC1)N1C[C@@H]2[C@H](c3ccccc31)[C@H](CO)N2Cc1ccccc1Cl | inactive |
| CC(C)C(=O)Nc1ccc2c(c1)C(=O)N(C)[C@@H]1CC[C@@H](CC(=O)N[C@H](C)c3ccccc3)O[C@@H]1CO2 | inactive |
| C[C@@H]1CN([C@@H](C)CO)S(=O)(=O)c2ccc(-c3ccccc3)cc2O[C@@H]1CN(C)C(=O)c1ccc2c(c1)OCO2 | inactive |
| CCC(=O)N1[C@@H](CO)[C@@H](c2ccccc2)[C@@H]1CN(C(C)C)S(C)(=O)=O | inactive |
| CC(=O)N1[C@H](CO)[C@@H](c2ccccc2)[C@H]1CN(C)C(=O)CN1CCOCC1 | inactive |
| Cc1c(CC(=O)NCCCC(=O)O)c(=O)oc2cc3occ(-c4ccccc4)c3cc12 | inactive |
| CN1C[C@@H]2[C@H](c3ccccc31)[C@@H](CO)N2C(=O)Nc1ccccc1 | inactive |

| Compound | outcome |
| --- | --- |
| CN1C(=O)c2cc(NC(=O)Nc3ccccc3F)ccc2OC[C@@H]2O[C@H](CC(=O)O)CC[C@@H]21 | inactive |
| COc1cc(NC(=O)c2c(F)c(F)c(F)c(F)c2F)c(OC)cc1Cl | inactive |
| CC(=O)N=c1scc(-c2ccccc2)n1-c1cccc(O)c1 | inactive |
| C[C@H]1CN([C@@H](C)CO)C(=O)c2cc(C#CC3CCCC3)cnc2O[C@H]1CN(C)C(=O)Cc1ccccn1 | inactive |
| Cc1nn(C)cc1NC(=O)C[C@@H]1CC[C@@H]2[C@H](COc3ccc(NC(=O)Nc4cccc(Cl)c4)cc3C(=O)N2C)O1 | inactive |
| CCN(C[C@@H]1[C@@H](c2ccccc2)[C@H](CO)N1C(C)=O)C(=O)NC(C)C | inactive |
| CN1C(=O)c2cc(NC(=O)Nc3cccc(Cl)c3)ccc2OC[C@H]2O[C@@H](CC(=O)NCCc3ccncc3)CC[C@H]21 | inactive |
| CNC(=O)C[C@H]1CC[C@H]2[C@H](COc3ccc(NC(=O)c4cccc(OC)c4)cc3C(=O)N2C)O1 | inactive |
| OC(c1cc(C(F)(F)F)nc2c(Cl)cc(Cl)cc12)C1CCCCN1 (stereo not given) | inactive |
| CO[C@H]1CN(C)C(=O)c2ccc(NS(C)(=O)=O)cc2OC[C@H](C)N(C(=O)CN(C)C)C[C@H]1C | inactive |
| O=C(Nc1ccc(Cl)cc1)N1C[C@H]2[C@@H](c3ccccc31)[C@H](CO)N2CC1CCCCC1 | inactive |
| CN(C[C@H]1[C@H](c2ccccc2)[C@@H](CO)N1CC1CC1)C(=O)c1cccc(F)c1 | inactive |
| COc1cccc(C(=O)Nc2ccc3c(c2)C(=O)N(C)[C@@H]2CC[C@H](CC(=O)NCc4ccc(F)cc4)O[C@@H]2CO3)c1 | inactive |
| C/C=C/c1ccc2c(c1)O[C@H](CN(C)C(=O)c1cnccn1)[C@H](C)CN([C@H](C)CO)S2(=O)=O | inactive |
| C[C@@H]1CN([C@@H](C)CO)S(=O)(=O)c2ccc(C3=CCCCC3)cc2O[C@@H]1CN(C)C(=O)Cc1ccncc1 | inactive |
| C[C@@H]1CN([C@@H](C)CO)C(=O)c2cccc(NC(=O)c3ccc(-c4nccs4)cc3)c2O[C@H]1CN(C)Cc1ccc2c(c1)OCO2 | inactive |
| C/C=C/c1ccc([C@H]2[C@@H](CNC(=O)c3ccncc3)N(C(=O)CC)[C@H]2CO)cc1 | inactive |
